Out of some 330,000 compounds screened, about 590 (0.18%) were called active. The sample holds actives, similar compounds and a random draw of the others, so the mix is not that of the screen. Unmarked numbers belong to inactive results.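 Rule for the calls: active = superoxide response under a set limit, about three screen SD below normal (cut at about 65% in these data); inactive = the rest.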
assay: reduction of superoxide in aged yeast, primary screen, HTS (AID 2690);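 note: yeast aged for seven days with compound at 30 °C before DHE staining; 100% = average MFI of all compound-treated wells on the plate with controls excluded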; conditions: S. cerevisiae aged cells, superoxide DHE fluorescence; at 10 µM; hits give low values

Structure (SMILES) | superoxide response (% of plate mean)
O=C(CCNS(=O)(=O)c1ccccc1)Nc1ccc(Cl)cc1C(=O)c1ccccc1 | 83.2%
O=C(COC(=O)c1ccccc1)Nc1ccc(Cl)cc1C(=O)c1ccccc1 | 104%
CNCC[C@H](Oc1ccc(C(F)(F)F)cc1)c1ccccc1 | 88.9%
Cc1cc(C)cc(NC(=S)NC2CC3CCCC(C2)N3Cc2cccs2)c1 (stereo not given) | 101%
CN1CCN(C(=S)SCC(=O)Nc2ccc(Cl)cc2C(=O)c2ccccc2)CC1 | 63.3% (active)

From PubChem BioAssay AID2690 (NMMLSC, 2010)
